Assay results from PubChem BioAssay AID1159580 (chemical genetic matrix, 2015).
Values joined by “and” are separate entries in the source; they are usually repeats but may differ in a detail not shown here. Equal values may be shown once. In all, about 5,500 compounds went through this assay and about 2,000 (36%) were called active. Not shown: some 18% with an inconclusive outcome. Rule as the data show it: active = normalized growth mostly below about 0.91 (no sharp cut-off); inconclusive = no clear call, values can overlap the other calls; inactive = mostly above about 0.92. The list shows a part of the results.

Assay: chemical genetic growth profiling, strain panel (AID 1159580);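 also: tested at 20 µM; growth read once vehicle control cultures reached saturation at 30 °C; 1 = growth at the plate median or of vehicle wells; lower values mean less growth of the strain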
Details: S. cerevisiae deletion strains, growth OD

Structure (SMILES): CC(=O)Nc1nnc(S(N)(=O)=O)s1
- normalized growth (locus YAL013W, strain DEP1, stronger effect = lower value): 0.987 (inactive)
- normalized growth (locus YAL021C, strain ccr4, stronger effect = lower value): 1 (inactive)
- normalized growth (locus YAL026C, strain drs2, stronger effect = lower value): 1 (inactive)
- normalized growth (locus YAL030W, strain snc1, stronger effect = lower value): 1.02 (inactive)
- normalized growth (locus YAL040C, strain CLN3, stronger effect = lower value): 0.992 (inactive)
- normalized growth (locus YBL061C, strain skt5, stronger effect = lower value): 1.01 (inactive)
- normalized growth (locus YBR009C, strain hhf1, stronger effect = lower value): 0.991 (inactive)
- normalized growth (locus YBR021W, strain FUR4, stronger effect = lower value): 0.944 (inactive)
- normalized growth (locus YBR023C, strain chs3, stronger effect = lower value): 1.01 (inactive)
- normalized growth (locus YBR171W, strain sec66, stronger effect = lower value): 1.02 (inactive)
- normalized growth (locus YBR229C, strain ROT2, stronger effect = lower value): 0.95 (inactive)
- normalized growth (locus YBR231C, strain swc5, stronger effect = lower value): 1.01 (inactive)
- normalized growth (locus YBR279W, strain paf1, stronger effect = lower value): 1.01 (inactive)
- normalized growth (locus YCL011C, strain gbp2, stronger effect = lower value): 1.02 (inactive)
- normalized growth (locus YCL016C, strain dcc1, stronger effect = lower value): 1 (inactive)
- normalized growth (locus YCL029C, strain bik1, stronger effect = lower value): 0.987 (inactive)
- normalized growth (locus YCL061C, strain MRC1 (second series), stronger effect = lower value): 0.999 (inactive)
- normalized growth (locus YCL069W, strain vba3, stronger effect = lower value): 1.02 (inactive)
- normalized growth (locus YCR088W, strain abp1, stronger effect = lower value): 1.01 (inactive)
- normalized growth (locus YDL005C, strain med2, stronger effect = lower value): 0.997 (inactive)
- normalized growth (locus YDL035C, strain GPR1, stronger effect = lower value): 0.538 (active)
- normalized growth (locus YDL040C, strain nat1, stronger effect = lower value): 1.01 (inactive)
- normalized growth (locus YDL074C, strain BRE1, stronger effect = lower value): 0.709 (active)
- normalized growth (locus YDL101C, strain DUN1, stronger effect = lower value): 0.878 (active)
- normalized growth (locus YDL134C, strain PPH21, stronger effect = lower value): 0.621 (active)
- normalized growth (locus YDL185W, strain tfp1, stronger effect = lower value): 0.998 (inactive)
- normalized growth (locus YDL192W, strain arf1, stronger effect = lower value): 0.915 (active)
- normalized growth (locus YDR001C, strain nth1, stronger effect = lower value): 1.01 (inactive)
- normalized growth (locus YDR069C, strain doa4, stronger effect = lower value): 1.01 (inactive)
- normalized growth (locus YDR101C, strain arx1, stronger effect = lower value): 0.998 (inactive)
- normalized growth (locus YDR137W, strain rgp1, stronger effect = lower value): 1 (inactive)
- normalized growth (locus YDR159W, strain sac3, stronger effect = lower value): 0.99 (inactive)
- normalized growth (locus YDR162C, strain NBP2, stronger effect = lower value): 0.126 (active)
- normalized growth (locus YDR195W, strain ref2): 1.01 (inactive)
- normalized growth (locus YDR297W, strain sur2, stronger effect = lower value): 1.01 (inactive)
- normalized growth (locus YDR318W, strain mcm21, stronger effect = lower value): 0.917 (active)
- normalized growth (locus YDR334W, strain swr1, stronger effect = lower value): 1.01 (inactive)
- normalized growth (locus YDR335W, strain msn5, stronger effect = lower value): 1 (inactive)
- normalized growth (locus YDR388W, stronger effect = lower value): 0.959 (inactive)
- normalized growth (locus YDR392W, strain spt3, stronger effect = lower value): 1 (inactive)
- normalized growth (locus YDR502C, strain sam2, stronger effect = lower value): 0.943 (inactive)
- normalized growth (locus YEL003W, strain gim4, stronger effect = lower value): 1.01 (inactive)
- normalized growth (locus YEL037C, strain rad23, stronger effect = lower value): 1.02 (inactive)
- normalized growth (locus YEL061C, strain CIN8 (second series), stronger effect = lower value): 1.02 (inactive)
- normalized growth (locus YEL061C, strain CIN8, stronger effect = lower value): 0.728 (active)
- normalized growth (locus YER002W, strain NOP16, stronger effect = lower value): 1.03 (inactive)
- normalized growth (locus YER015W, strain faa2, stronger effect = lower value): 0.997 (inactive)
- normalized growth (locus YER016W, strain bim1, stronger effect = lower value): 0.99 (inactive)
- normalized growth (locus YER110C, stronger effect = lower value): 1.01 (inactive)
- normalized growth (locus YER111C, strain swi4, stronger effect = lower value): 1.01 (inactive)
- normalized growth (locus YER155C, strain BEM2 (second series), stronger effect = lower value): 1.03 (inactive)
- normalized growth (locus YER155C, strain BEM2, stronger effect = lower value): 1.01 (inactive)
- normalized growth (locus YER167W, strain BCK2, stronger effect = lower value): 0.748 (active)
- normalized growth (locus YFR010W, strain ubp6, stronger effect = lower value): 1.03 (inactive)
- normalized growth (locus YGL078C, strain dbp3, stronger effect = lower value): 1 (inactive)
- normalized growth (locus YGL086W, strain mad1, stronger effect = lower value): 0.864 (active)
- normalized growth (locus YGL167C, strain pmr1, stronger effect = lower value): 1.01 (inactive)
- normalized growth (locus YGL173C, strain kem1, stronger effect = lower value): 1.02 (inactive)
- normalized growth (locus YGL227W, strain vid30, stronger effect = lower value): 1.01 (inactive)
- normalized growth (locus YGL240W, strain doc1, stronger effect = lower value): 1.01 (inactive)
- normalized growth (locus YGL248W, strain PDE1, stronger effect = lower value): 0.585 (active)
- normalized growth (locus YGL253W, strain hxk2, stronger effect = lower value): 1.01 (inactive)
- normalized growth (locus YGR078C, strain PAC10, stronger effect = lower value): 0.477 (active)
- normalized growth (locus YGR135W, strain pre9, stronger effect = lower value): 0.81 (active)
- normalized growth (locus YGR252W, strain gcn5, stronger effect = lower value): 0.824 (inactive)
- normalized growth (locus YHR013C, strain ard1, stronger effect = lower value): 1.02 (inactive)
- normalized growth (locus YHR027C, strain rpn1, stronger effect = lower value): 0.999 (inactive)
- normalized growth (locus YHR030C, strain SLT2, stronger effect = lower value): 0.707 (active) and 1 (inactive)
- normalized growth (locus YHR079C, strain IRE1 (second series), stronger effect = lower value): 0.996 (inactive)
- normalized growth (locus YHR079C, strain IRE1, stronger effect = lower value): 0.969 (inactive)
- normalized growth (locus YHR094C, strain hxt1, stronger effect = lower value): 0.985 (inactive)
- normalized growth (locus YHR129C, strain ARP1, stronger effect = lower value): 0.728 (active)
- normalized growth (locus YHR142W, strain chs7, stronger effect = lower value): 1.01 (inactive)
- normalized growth (locus YHR200W, strain rpn10, stronger effect = lower value): 0.985 (inactive)
- normalized growth (locus YIL066C, strain RNR3, stronger effect = lower value): 0.24 (active)
- normalized growth (locus YIL073C, strain SPO22, stronger effect = lower value): 0.202 (active)
- normalized growth (locus YIL125W, strain kgd1, stronger effect = lower value): 1.01 (inactive)
- normalized growth (locus YIR030C, strain dcg1, stronger effect = lower value): 1.01 (inactive)
- normalized growth (locus YJL092W, strain hpr5, stronger effect = lower value): 1.02 (inactive)
- normalized growth (locus YJL095W, strain BCK1 (second series), stronger effect = lower value): 1.01 (inactive)
- normalized growth (locus YJL095W, strain BCK1, stronger effect = lower value): 0.773 (active) and 0.995 (inactive)
- normalized growth (locus YJL115W, strain asf1, stronger effect = lower value): 1.02 (inactive)
- normalized growth (locus YJL129C, strain trk1, stronger effect = lower value): 1.02 (inactive)
- normalized growth (locus YJL134W, strain LCB3, stronger effect = lower value): 0.938 (inactive)
- normalized growth (locus YJL154C, strain vps35, stronger effect = lower value): 1.02 (inactive)
- normalized growth (locus YJL164C, strain tpk1, stronger effect = lower value): 1 (inactive)
- normalized growth (locus YJL166W, strain qcr8, stronger effect = lower value): 1.01 (inactive)
- normalized growth (locus YJL168C, strain set2, stronger effect = lower value): 0.979 (inactive)
- normalized growth (locus YJL187C, strain SWE1 (second series), stronger effect = lower value): 0.793 (active)
- normalized growth (locus YJR043C, strain POL32, stronger effect = lower value): 0.398 (active)
- normalized growth (locus YJR066W, strain TOR1, stronger effect = lower value): 0.97 (inactive)
- normalized growth (locus YJR075W, strain HOC1, stronger effect = lower value): 1.01 (inactive)
